Source: PubChem BioAssay (National Center for Advancing Translational Sciences (NCATS))
Compounds with a hit are over-represented: about 19% of the library has one in this group of screens.
DT40 TDP1 no CPT: qHTS for Inhibitors of human tyrosyl-DNA phosphodiesterase 1 (TDP1): qHTS in cells in absence of CPT. DT40 Tdp1-/- hTDP1 cells, no CPT, ATP luminescence, 48 h. Potency, µM (doses to about 46.2 µM), for inactives: at the top dose activity change, negative = growth inhibition, most hits filed as inhibitors. AID 686978, 2013. actives 15% (n = 420,000); further: potency means the concentration at half of the fitted maximal effect; nearly all actives have a fitted effect of over 55% in size
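Luminescent ATP content (CellTiter-Glo) served as the growth readout. Knockout chicken DT40 cells expressing human TDP1 were exposed to compounds without camptothecin for a minimum 48 hr at 37 °C.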
uPA generation: inhibitors of cell surface uPA generation. actives 0.31% (n = 330,000). cell surface uPA generation assay, qHTS. Potency, µM (doses to about 38.3 µM), for the others: top-dose activity change, negative = inhibition, hits mostly inhibitors; active means well fitted inhibition curve with a large enough effect; inconclusive means small, poorly fitted or top-dose-only effect; inactive means no such curve, though single readings can be large or run the other way; tested in mouse RAW 264.7 cells; further: potency means the concentration at half of the fitted maximal effect; nearly all actives have a fitted effect of over 55% in size
HT1080NT lethal: kills 2HG-producing HT-1080-NT fibrosarcoma cells. HT-1080-NT fibrosarcoma viability, CellTiter-Glo ATP luminescence, 48 h. Potency, µM (titrated, usually from 46.1 µM), for inactives: at the highest dose activity, negative = less viability, actives largely listed as cytotoxic. actives 1.6% (n = 360,000). AID 686970;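 further: NT is the 2HG producing partner of a matched IDH1 knockdown line; potency means the concentration at half of the fitted maximal effect; 0% = DMSO-treated cells and -100% = media-only wells without cells; nearly all actives have a fitted effect of over 55% in size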
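Toxicity toward the 2HG-producing NT line was scored as %Activity, normalised to DMSO and no-cell wells, from CellTiter-Glo luminescence after 48 hours' treatment.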
HT1080 IDH1KD tx: HT-1080 IDH1 knockdown cell toxicity (counter line). HT-1080 IDH1 knockdown viability, ATP luminescence, 48 h. Potency, µM (titrated, usually from 46.1 µM), without a hit: top-dose activity, negative = toxicity, most hits filed as cytotoxic. actives 2% (n = 360,000);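 further: potency means the concentration at half of the fitted maximal effect; 0% = DMSO wells and -100% = cell-free medium wells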
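Assay cells: HT-1080 with IDH1 knockdown, 750 per well, RPMI/5% FBS. Exposure: 48 h at 37 °C following 2 h pre-incubation. Read: CellTiter-Glo luminescence; fitted concentration-response, curve class assigned.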
TDP1 cell CPT: DT40-hTDP1 cell growth loss with CPT; chicken DT40 Tdp1-/-;hTDP1 cells + 20 nM CPT, ATP luminescence, 48 h; Potency, µM (highest dose often 46.2 µM), for the others: top-dose activity change, negative = growth inhibition, actives largely listed as inhibitors; actives 12% (n = 420,000); AID 686979; further: potency means the concentration at half of the fitted maximal effect; nearly all actives have a fitted effect of over 55% in size
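Cell growth measured by CellTiter-Glo luminescence after a minimum 48 h, 37 C compound exposure with 20 nM CPT in Tdp1-knockout DT40 cells stably expressing hTDP1, seeded 400/well; qHTS titration format.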
IL-1B inflam inh: blocks inflammasome-driven IL-1 beta release; actives 4.7% (n = 360,000); activity change, % at 57.5 µM; AID 743279; THP-1 LPS/ATP IL-1B secretion, AlphaLISA, 16 h; active compounds read low; in the data active means activity change below about -50%; inconclusive means mostly about -30% to -49%
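THP-1 cells pretreated 1 hr with compounds (up to 57.5 uM final), then stimulated with LPS (250 ng/mL final) plus ATP (1.25 mM final); secreted IL-1B measured by AlphaLISA after 16 hr, decreased signal indicating inhibition.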
* hit, by the source's call; ? = inconclusive; . = no result shown; [ ] = another dose, or the depositor's remark. Unless noted, the call rests on the fitted dose curve; in most records, active means well fitted curve in the direction sought with a large enough effect; inconclusive means small, poorly fitted or top-dose-only effect, or another doubt; inactive means no such curve, though single readings can be large; an effect the other way counts as inactive or inconclusive. Unless noted, on the % scale 0 is the no-effect control and ±100 the full control effect.

SMILES	DT40 TDP1 no CPT	uPA generation	HT1080NT lethal	HT1080 IDH1KD tx	TDP1 cell CPT	IL-1B inflam inh
OCCNc1nc(NCc2ccccc2)c2ccccc2n1	?	-3.9%	?	?	?	-98.5*
COc1ccc(-n2nc3c(N4CCC(C(=O)NCC(C)c5ccccc5)CC4)nnc(C)c3c2C)cc1 (centres undefined)	?	?	?	?	?	-95.5*
COc1ccc(C2=NN(C(=O)c3cccs3)C(c3ccccc3O)C2)cc1 (centres undefined)	?	-7.6%	-28.7%	-26.9%	?	-59.1*
COc1ccc(-c2nc3c4ccccc4ccn3c2Cc2ccccc2C(F)(F)F)cc1OC	16.4µM*	.	?	?	?	-23.7
Cc1cc(=O)c(C(=O)c2ccccc2)c(C)o1	-9.6%	0.0%	0.0%	16.4%	-3.2%	-8.0
O=C(NCCc1ccccc1)c1sc2ncccc2c1-n1cccc1	?	.	.	.	25.9µM*	.
O=C(O)CCN1C(=O)c2ccc(Oc3ccc([N+](=O)[O-])cc3)cc2C1=O	-4.9%	1.9%	8.0%	13.9%	-7.2%	0.9
Cc1ccc(NC(=S)Nc2cccnc2)c(S(=O)(=O)N2CCCCC2)c1	16.4µM*	-0.6%	?	?	23.1µM*	-4.1
CC(=O)N1CCN(C(C(=O)Nc2c(C)cccc2C)c2cccc(F)c2)CC1 (centres undefined)	0.8%	.	16.3%	20.5%	1.5%	-3.0
CCOc1cccc(CN2CCCC(N3CCc4cc(OC)c(OC)cc4C3)C2)c1O (centres undefined)	?	2.3%	-3.9%	0.9%	-23.7%	5.6
NS(=O)(=O)c1ccc(CCNC(=O)CNCCc2ccccc2)cc1	-21.8%	-2.3%	1.4%	8.9%	-10.4%	10.2
O=C(/C=C/c1ccccc1[N+](=O)[O-])c1ccccc1Br	8.2µM*	-11.7%	?	20.6µM*	20.6µM*	-103.5*
CN(C)c1ccc(C=O)cc1[N+](=O)[O-]	-25.2%	.	.	.	2.5%	.
C=CCNc1cc(=O)n(Cc2ccccc2)c(=O)[nH]1	18.4µM*	-4.1%	10.6%	6.8%	?	17.7
C/C(=N\Nc1cc(-c2ccccc2)nc(-c2ccc(Br)cc2)n1)c1cccc(N)c1	?	1.3%	11.2µM*	17.8µM*	25.9µM*	-5.6
COc1ccc(C(=O)Nc2ccc3oc(-c4ccc(OC)cc4)nc3c2)cc1	-19.6%	.	.	.	5.4%	.
Cc1ccc2nc(SCC(=O)Nc3ccc4c(c3)OCCO4)[nH]c2c1	?	0.0%	-7.6%	-5.8%	-24.9%	-14.3
CCC(=O)N1CCc2cc(S(=O)(=O)NCCC(=O)N3CCN(c4ccccc4)CC3)ccc21	20.6µM*	-14.3%	-5.3%	-0.4%	?	14.1
Cc1ccc(O)c(C(=O)c2cc(C#N)c(=O)n(CC3CCCO3)c2)c1 (centres undefined)	20.6µM*	2.6%	-8.7%	-0.9%	14.6µM*	-18.7
CCCCn1nnnc1C(c1cc2ccccc2o1)N1CCN(c2ccccc2F)CC1 (centres undefined)	?	.	15.6%	6.9%	?	-21.0
CCS(=O)(=O)N1CCN(c2ccc(C(=O)NC34CC5CC(CC(C5)C3)C4)cc2[N+](=O)[O-])CC1	7.31µM*	-2.6%	5.9%	7.9%	11.6µM*	29.0
Cc1cc(C(=O)O)cc(S(=O)(=O)Nc2ccccc2C(=O)NC2CC2)c1C	1.8%	16.4%	0.7%	8.7%	15.4%	5.9
COc1ccc(-n2nc(C(=O)NCC(=O)NC(C)C)c3ccccc3c2=O)cc1	-8.7%	1.8%	6.0%	10.8%	4.6%	-6.5
CC(C)NC(=O)C1(C)CSCC(=O)N1CCCN1CCOCC1 (centres undefined)	21.0%	.	19.4%	11.6%	5.8%	15.2
Cc1ccc2c(c1)c1nnc(SCC(=O)N3CCCc4ccccc43)nc1n2CC(=O)O	-25.2%	0.0%	19.9%	22.0%	-29.4%	14.1
SMILES	DT40 TDP1 no CPT	uPA generation	HT1080NT lethal	HT1080 IDH1KD tx	TDP1 cell CPT	IL-1B inflam inh
Cc1cc(SCC(=O)NCC2CCCO2)nc2ccccc12 (centres undefined)	2.0%	-7.1%	0.7%	4.9%	3.1%	21.8
CCCn1c(CCC(=O)Nc2ccccc2OC)nc2cccnc21	?	.	.	.	-18.8%	.
O=C(CN1C(=O)C2C3C=CC(C3)C2C1=O)NCCc1ccccc1 (centres undefined)	23.1µM*	0.6%	8.3%	20.2%	11.6µM*	0.0
Cc1cc(Nc2cccc(C(F)(F)F)c2)nc2ccc(NC(=O)c3cccc(Cl)c3)cc12	6.51µM*	.	.	.	13µM*	.
COc1cccc(NC(=O)c2oc3ccccc3c2NC(=O)c2cc3ccccc3o2)c1	18.4µM*	.	.	.	13µM*	.
Cc1ccc(N(Cc2ccccc2)C(=O)c2ccc(S(=O)(=O)N3CCOCC3)cc2)cc1	18.4µM*	-3.5%	3.4%	1.7%	?	-59.6*
CS(=O)(=O)N1CCN(c2ccc(C(=O)NC34CC5CC(CC(C5)C3)C4)cc2[N+](=O)[O-])CC1	9.2µM*	-0.1%	2.2%	10.2%	14.6µM*	25.6
COc1cc(/C=N/NC(=O)Cn2cnc3c2c(=O)n(C)c(=O)n3C)cc(OC)c1OC	-3.2%	3.6%	6.8%	6.4%	22.6%	44.6
COc1cccc(CCN2CCC(CNS(=O)(=O)c3cc(-c4cc(C)no4)ccc3OC)CC2)c1	-9.9%	?	?	?	?	-11.6
O=C1C2CC=CCC2C(=O)N1CC(=O)N(Cc1ccccc1)C1CCS(=O)(=O)C1 (centres undefined)	4.5%	-7.9%	1.3%	-0.5%	-8.3%	27.8
O=C(c1ccc(OC2CCN(CCc3ccccc3)CC2)cc1)N1CCCC1	-10.4%	-6.5%	-1.7%	-5.9%	-9.7%	-9.1
CCNc1ncc2nc(-c3ccccc3)c(=O)n(Cc3cccs3)c2n1	-12.4%	.	.	.	1.1%	.
NC(=O)c1ccc(NC(=O)CCc2nc3ccccc3s2)cc1	-6.4%	0.8%	10.0%	1.0%	1.1%	30.1
CCCCCNC(=O)C(c1cc2ccccc2o1)n1c(=O)c(-c2ccco2)nc2ccccc21 (centres undefined)	16.4µM*	.	2.3%	-13.9%	?	33.7
COc1cccc(CNC(=O)c2cccc(N3CCCS3(=O)=O)c2)c1	-23.0%	.	.	.	-30.0%	.
Cn1cc(C(=O)N2CCN(c3cccc(C(F)(F)F)c3)CC2)c2c3ccccc3n(C)c2c1=O	16.4µM*	.	.	.	23.1µM*	.
CCOc1ccc(N2C(=O)CC(SCc3nc4ccccc4[nH]3)C2=O)cc1 (centres undefined)	?	-0.5%	-5.5%	13.3%	16.4µM*	7.8
N#C/C(=C1/C(=O)Nc2ccc(Br)cc21)c1ccccn1	?	?	11.1%	7.2%	?	-61.8*
COc1ccccc1NC(=O)C(C)Sc1nnc2ccc3ccccc3n12 (centres undefined)	?	.	.	.	20.6µM*	.
COc1ccc(CNC(=O)O[C@H]2Cn3c(=O)ccc(=O)n3[C@@H]3CN(S(=O)(=O)c4ccc(C)cc4)C[C@]23O)cc1OC	-24.6%	.	3.1%	-0.1%	-25.5%	-8.3
